Results taken from PubChem BioAssay (NCI).
This is part of a sample that, as a whole, favours compounds with a hit. Of some 79,000 tested, about 15% had one in any assay. Activity calls are given as the source filed them. Rule as the data show it: active = growth inhibition above about 70%; inactive = the rest.

Tests used:
[1] = NCI Yeast Anticancer Drug Screen. Data for the rad52 strain (AID 147);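 also: 0% = growth of vehicle-treated control cultures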; details: S. cerevisiae rad52 mutant growth inhibition, stronger effect = higher value
Method in brief: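 The repair-mutant yeast strain was incubated with compounds, then growth was read and inhibition derived relative to vehicle.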

[2] = NCI Yeast Anticancer Drug Screen. Data for the wt1 strain (AID 149);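 also: 0% = growth of vehicle-treated wt1 cultures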; details: S. cerevisiae wt1 strain (SPY 50644) growth inhibition, stronger effect = higher value
Method in brief: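 Measured: growth of wt1 yeast under compound versus vehicle treatment, reported as inhibition.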

[3] = NCI Yeast Anticancer Drug Screen. Data for the rad50EPP+ strain (AID 151);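 also: 0% = growth of vehicle-treated control cultures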; details: S. cerevisiae rad50 mutant strain, stronger effect = higher value
Method in brief: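 Vehicle-normalised growth inhibition; rad50EPP+ yeast strain, altered in DNA damage repair, compound-treated.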

[4] = NCI Yeast Anticancer Drug Screen. Data for the rad50 strain (AID 155);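 also: 0% = growth of vehicle-only cultures of the same strain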; details: S. cerevisiae rad50 strain growth inhibition, stronger effect = higher value
Method in brief: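 Growth of the mutant yeast was measured after compound exposure and referenced to vehicle-treated cultures.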

[5] = NCI Yeast Anticancer Drug Screen. Data for the mec2-1 strain (AID 157); details: S. cerevisiae mec2-1 strain, stronger effect = higher value
Method in brief: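 Mutant yeast (mec2-1) grown with compound; growth inhibition relative to vehicle control reported.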

[6] = NCI Yeast Anticancer Drug Screen. Data for the rad14 strain (AID 159);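 also: 0% = growth of vehicle-treated control cultures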; details: S. cerevisiae rad14 strain growth inhibition, stronger effect = higher value
Method in brief: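 Here, inhibition of yeast growth was measured after compound exposure, using a strain with a genetic defect in DNA damage repair and vehicle-treated cultures as the reference.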

[7] = NCI Yeast Anticancer Drug Screen. Data for the sgs1 mgt1 strain (AID 161);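 also: 0% = growth of cultures given vehicle only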; details: S. cerevisiae sgs1 mgt1 strain, stronger effect = higher value
Method in brief: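 This yeast growth screen uses a strain with defined DNA-repair lesions; compound-treated growth is compared with vehicle-treated growth.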

[8] = NCI Yeast Anticancer Drug Screen. Data for the CLN2oe strain (AID 163);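 also: 0% = growth of vehicle-only control cultures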; details: S. cerevisiae CLN2oe strain, stronger effect = higher value
Method in brief: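 Compounds are applied to yeast harbouring a defined cell-cycle control change; reduced growth compared with vehicle-treated controls gives the value.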

[9] = NCI Yeast Anticancer Drug Screen. Data for the cln2 rad14 strain (AID 165);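 also: 0% = growth equal to vehicle treated cultures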; details: S. cerevisiae cln2 rad14 strain, stronger effect = higher value
Method in brief: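 Readout is yeast growth inhibition versus vehicle-treated controls, using a strain with cln2 and rad14 alterations exposed to compound.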

[10] = NCI Yeast Anticancer Drug Screen. Data for the bub3 strain (AID 167); details: S. cerevisiae bub3 mutant strain, stronger effect = higher value
Method in brief: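 Whole-cell yeast assay. The mutant strain was incubated with compounds, and growth inhibition was determined by comparison with vehicle-treated cells.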

[11] = NCI Yeast Anticancer Drug Screen. Data for the wt2 strain (AID 169);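 also: 0% = growth of vehicle-treated yeast cultures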; details: S. cerevisiae wt2 strain growth inhibition, stronger effect = higher value
Method in brief: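 Against vehicle-treated controls, the growth of yeast exposed to each compound was compared, and the inhibition was recorded.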

[12] = NCI Yeast Anticancer Drug Screen. Data for the sgs1 strain (AID 173);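 also: 0% = growth of vehicle-only control cultures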; details: S. cerevisiae sgs1 mutant, stronger effect = higher value
Method in brief: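 Each compound was added to cultures of the altered yeast strain. Growth was recorded, and inhibition was derived by comparison with vehicle controls.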

[13] = NCI Yeast Anticancer Drug Screen. Data for the mlh1 rad18 strain (AID 175); details: S. cerevisiae mlh1 rad18 strain growth inhibition, stronger effect = higher value
Method in brief: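 Genetically defined yeast (DNA repair-deficient) exposed to compounds; growth inhibition determined relative to vehicle.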

[14] = NCI Yeast Anticancer Drug Screen. Data for the rad18 strain (AID 177); details: S. cerevisiae rad18 mutant growth inhibition, stronger effect = higher value
Method in brief: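 Vehicle-treated cultures served as the baseline for scoring compound-induced growth inhibition in DNA-repair-mutant yeast.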

[15] = NCI Yeast Anticancer Drug Screen. Data for the mlh1 strain (AID 171);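 also: 0% = growth of vehicle-treated control cultures of the same strain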; details: S. cerevisiae mlh1 strain growth inhibition, stronger effect = higher value
Method in brief: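 Measured: yeast growth. Reference: vehicle-treated controls. Organism: strain with a defined alteration affecting DNA damage repair or cell cycle control, treated with compound.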

[16] = at 5.0 µM (retest, dose inferred, filed as 0.5)
[17] = at 50.0 µM (retest, dose inferred, filed as 5.0)

Measured: growth inhibition

O=Nn1c2ccccc2c2cc([N+](=O)[O-])ccc21
active: [1]; at 33.0 µM 88% | [1]; at 100.0 µM 95% | [2]; at 100.0 µM 92% | [3]; at 100.0 µM 85% | [4]; at 33.0 µM 89% | [4]; [17] 92% | [4]; at 50.0 µM 81.9% | [4]; at 100.0 µM 93% | [5]; [17] 91% | [5]; at 50.0 µM 75.8% | [5]; at 100.0 µM 93% | [6]; at 100.0 µM 93% | [7]; at 50.0 µM 84.5% | [8]; at 100.0 µM 94% | [9]; at 50.0 µM 72.9% | [10]; at 33.0 µM 88% | [10]; [17] 71% | [10]; at 50.0 µM 84.8% | [10]; at 100.0 µM 96% | [11]; at 100.0 µM 91% | [12]; at 100.0 µM 92% | [13]; [17] 97% | [13]; at 50.0 µM 80% | [14]; at 33.0 µM 84% | [14]; at 100.0 µM 93%
inactive: [1]; at 1.2 µM -6% | [1]; at 3.7 µM 11% | [1]; at 11.0 µM 51% | [2]; at 1.2 µM -27% | [2]; at 3.7 µM -23% | [2]; at 11.0 µM -14% | [2]; at 33.0 µM 49% | [3]; at 1.2 µM 8% | [3]; at 3.7 µM 15% | [3]; at 11.0 µM 27% | [3]; at 33.0 µM 66% | [4]; at 1.2 µM 15% | [4]; at 3.7 µM 24% | [4]; [16] 47% | [4]; at 11.0 µM 53% | [5]; at 1.2 µM -16% | [5]; at 3.7 µM -1% | [5]; [16] 51% | [5]; at 11.0 µM 11% | [5]; at 33.0 µM 59% | [6]; at 1.2 µM -19% | [6]; at 3.7 µM -5% | [6]; at 11.0 µM 1% | [6]; at 33.0 µM 61% | [7]; [16] -26% | [7]; [17] 27% | [8]; at 1.2 µM -32% | [8]; at 3.7 µM -9% | [8]; at 11.0 µM -9% | [8]; at 33.0 µM 55% | [9]; [16] 35% | [9]; [17] 62% | [10]; at 1.2 µM 4% | [10]; at 3.7 µM 19% | [10]; [16] 19% | [10]; at 11.0 µM 55% | [11]; at 1.2 µM -28% | [11]; at 3.7 µM -22% | [11]; at 11.0 µM 8% | [11]; at 33.0 µM 59% | [12]; at 1.2 µM -8% | [12]; at 3.7 µM -14% | [12]; at 11.0 µM -1% | [12]; at 33.0 µM 65% | [13]; [16] 39% | [14]; at 1.2 µM -10% | [14]; at 3.7 µM -6% | [14]; at 11.0 µM 37%

NP1(Oc2ccc(F)cc2)=NP(N)(Oc2ccc(F)cc2)=NP(Oc2ccc(F)cc2)(Oc2ccc(F)cc2)=N1 (stereo unspecified)
active: [1]; at 11.0 µM 74% | [1]; at 33.0 µM 71% | [1]; at 100.0 µM 96% | [4]; at 11.0 µM 95% | [4]; at 33.0 µM 96% | [4]; at 50.0 µM 94.8% | [4]; at 100.0 µM 96% | [5]; at 50.0 µM 84.7% | [5]; at 100.0 µM 94% | [6]; at 100.0 µM 88% | [7]; at 50.0 µM 97.9% | [8]; at 100.0 µM 94% | [9]; at 50.0 µM 97% | [10]; at 50.0 µM 87.5% | [10]; at 100.0 µM 96% | [15]; at 100.0 µM 84% | [13]; [17] 86% | [13]; at 50.0 µM 88.2% | [14]; at 33.0 µM 83% | [14]; at 100.0 µM 97%
inactive: [1]; at 1.2 µM -1% | [1]; at 3.7 µM 7% | [2]; at 1.2 µM -2% | [2]; at 3.7 µM 0% | [2]; at 11.0 µM 20% | [2]; at 33.0 µM 41% | [2]; at 100.0 µM 48% | [3]; at 1.2 µM -6% | [3]; at 3.7 µM -2% | [3]; at 11.0 µM 2% | [3]; at 33.0 µM 4% | [3]; at 100.0 µM 1% | [4]; at 1.2 µM 4% | [4]; at 3.7 µM 5% | [4]; [16] 21% | [4]; [17] 64% | [5]; at 1.2 µM 1% | [5]; at 3.7 µM 3% | [5]; [16] 12% | [5]; at 11.0 µM 26% | [5]; at 33.0 µM 28% | [5]; [17] 19% | [6]; at 1.2 µM -2% | [6]; at 3.7 µM 1% | [6]; at 11.0 µM 6% | [6]; at 33.0 µM 15% | [7]; [16] 1% | [7]; [17] 28% | [8]; at 1.2 µM 0% | [8]; at 3.7 µM -3% | [8]; at 11.0 µM 17% | [8]; at 33.0 µM 53% | [9]; [16] 5% | [9]; [17] 54% | [10]; at 1.2 µM 1% | [10]; at 3.7 µM -1% | [10]; [16] 8% | [10]; at 11.0 µM 53% | [10]; at 33.0 µM 23% | [10]; [17] 35% | [11]; at 1.2 µM 0% | [11]; at 3.7 µM 7% | [11]; at 11.0 µM -1% | [11]; at 33.0 µM 22% | [11]; at 100.0 µM 50% | [15]; at 1.2 µM 0% | [15]; at 3.7 µM -2% | [15]; at 11.0 µM 1% | [15]; at 33.0 µM 15% | [13]; [16] 17% | [14]; at 1.2 µM -1% | [14]; at 3.7 µM 14% | [14]; at 11.0 µM 63%
